Several values for one entry are separate records, joined by “and”; a condition that tells them apart may be missing. Equal entries are not always repeated. Records with an inconclusive call do not appear. Some structures have more than one record in an assay (separate samples or runs), and their calls can disagree. Activity calls are given as the source filed them. Rule for the calls: active = hit-call score of the fitted dose curve at least 0.9, where 1 is the maximum; inconclusive = response in the unintended direction; inactive = score below 0.9.
How the values were obtained:
[1] = ATG_M_06_XSP2: Attagene TRANS-FACTORIAL Multi-Species (XSP2) HepG2 Assay for M06 Transcription Factor (Internal Marker) (AID 2283811);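 note: hits are increases in signal above the DMSO baseline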
Summary of the method: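 HepG2, multiplexed reporter transfection; 24 h dosing; AR stimulated with 3 nM 6-alpha-fluorotestosterone + 1.5 nM norgestrel; RNA → RT-PCR → 6-FAM primer extension → HpaI → CE. Positive direction vs DMSO.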

[2] = target: GAL4 Transcription Factor (Internal Marker), GAL4 (gene 855828) (UniProt P04386); assay: ATG_GAL4_XSP2: Attagene TRANS-FACTORIAL Multi-Species (XSP2) HepG2 Assay for GAL4 Transcription Factor (Internal Marker) (AID 2283814);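 note: GAL4 reporter mRNA background control in MRTU transfected cells not a receptor target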
GAL4 Transcription Factor (Internal Marker), GAL4 (gene 855828), sequence (P04386 whole entry, looked up, the tested form may be a part): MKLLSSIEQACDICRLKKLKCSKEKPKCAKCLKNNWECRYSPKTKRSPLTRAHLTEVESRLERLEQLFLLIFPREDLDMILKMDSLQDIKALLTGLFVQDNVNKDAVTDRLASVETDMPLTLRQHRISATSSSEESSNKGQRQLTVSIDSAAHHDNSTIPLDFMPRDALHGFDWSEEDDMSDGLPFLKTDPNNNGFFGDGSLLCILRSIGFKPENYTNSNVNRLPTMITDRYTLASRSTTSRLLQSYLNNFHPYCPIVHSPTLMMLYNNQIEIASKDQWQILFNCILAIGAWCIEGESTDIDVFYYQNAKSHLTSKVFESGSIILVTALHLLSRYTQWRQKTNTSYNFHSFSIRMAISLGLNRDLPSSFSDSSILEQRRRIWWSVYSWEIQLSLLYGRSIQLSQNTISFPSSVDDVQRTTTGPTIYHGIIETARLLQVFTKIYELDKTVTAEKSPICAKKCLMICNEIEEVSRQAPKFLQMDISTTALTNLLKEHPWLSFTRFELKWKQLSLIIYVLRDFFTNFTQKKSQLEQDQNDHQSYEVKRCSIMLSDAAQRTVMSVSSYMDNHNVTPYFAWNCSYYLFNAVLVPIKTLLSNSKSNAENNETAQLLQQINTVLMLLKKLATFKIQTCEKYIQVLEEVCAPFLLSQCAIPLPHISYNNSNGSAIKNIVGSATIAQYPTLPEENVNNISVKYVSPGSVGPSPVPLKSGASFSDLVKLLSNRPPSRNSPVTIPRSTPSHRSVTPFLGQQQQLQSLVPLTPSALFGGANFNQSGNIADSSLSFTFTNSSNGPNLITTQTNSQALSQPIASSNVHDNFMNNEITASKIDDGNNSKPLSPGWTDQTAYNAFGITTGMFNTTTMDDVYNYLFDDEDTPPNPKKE
Summary of the method: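 HepG2 cells transiently transfected with GAL4-UAS reporter units, stimulated with 3 nM 6-alpha-fluorotestosterone plus 1.5 nM norgestrel, dosed 24 h. Reporter mRNA by RT-PCR/capillary electrophoresis; gain-of-signal fit versus DMSO, background control.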

[3] = target: zebrafish Estrogen Receptor (ER1), esr1 (gene 259252) (UniProt P57717); assay: ATG_zfER1_XSP2: Attagene TRANS-FACTORIAL Multi-Species (XSP2) HepG2 Assay for zebrafish Estrogen Receptor (ER1) (AID 2283816)
zebrafish Estrogen Receptor (ER1), esr1 (gene 259252), sequence (P57717 whole entry, looked up, the tested form may be a part): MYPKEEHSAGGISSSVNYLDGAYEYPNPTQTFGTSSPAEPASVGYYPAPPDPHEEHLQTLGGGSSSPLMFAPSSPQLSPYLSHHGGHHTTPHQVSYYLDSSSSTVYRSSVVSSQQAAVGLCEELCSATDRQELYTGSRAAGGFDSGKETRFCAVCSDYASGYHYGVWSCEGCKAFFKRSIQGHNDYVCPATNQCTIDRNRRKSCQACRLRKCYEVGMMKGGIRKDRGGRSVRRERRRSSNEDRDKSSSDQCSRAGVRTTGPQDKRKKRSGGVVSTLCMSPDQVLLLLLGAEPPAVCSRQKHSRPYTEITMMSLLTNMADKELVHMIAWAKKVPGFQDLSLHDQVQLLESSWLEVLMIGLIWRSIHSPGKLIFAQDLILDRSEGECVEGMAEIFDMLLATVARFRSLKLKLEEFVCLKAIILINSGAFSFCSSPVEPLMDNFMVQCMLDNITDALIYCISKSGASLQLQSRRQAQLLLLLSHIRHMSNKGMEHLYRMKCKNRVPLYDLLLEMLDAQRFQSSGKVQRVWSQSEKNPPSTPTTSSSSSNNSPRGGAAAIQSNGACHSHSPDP
Summary of the method: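 HepG2 cells transiently transfected with a GAL4-UAS reporter and a chimeric zebrafish ER1-Gal4 construct, dosed 24 h. Reporter mRNA quantified by RT-PCR, labelling, HpaI digestion and capillary electrophoresis, relative to DMSO.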

[4] = test system: zebrafish Estrogen Receptor (ER2a), gene 317734; assay: ATG_zfER2a_XSP2: Attagene TRANS-FACTORIAL Multi-Species (XSP2) HepG2 Assay for zebrafish Estrogen Receptor (ER2a) (AID 2283818);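 note: hits raise reporter mRNA so AC50 reflects activation of zebrafish ER2a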
Summary of the method: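 HepG2 cells transiently transfected with GAL4-UAS reporter units and chimeric zebrafish ER2a-Gal4, exposed 24 h; medium contains 3 nM 6-alpha-fluorotestosterone and 1.5 nM norgestrel. Reporter mRNA quantified by RT-PCR, HpaI digestion, capillary electrophoresis; gain versus DMSO.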

[5] = test system: frog Estrogen Receptor (ER), gene 398734; assay: ATG_frER1_XSP2: Attagene TRANS-FACTORIAL Multi-Species (XSP2) HepG2 Assay for frog Estrogen Receptor (ER) (AID 2283821);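 note: hits raise reporter mRNA above DMSO baseline so potency means agonist or activator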
Summary of the method: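 Steps: transfect HepG2 with multiple reporter transcription units; treat with chemical for 24 h; isolate RNA, reverse-transcribe, PCR-amplify, label with 6-FAM, digest with HpaI; resolve fragments by capillary electrophoresis. Signal is scored against DMSO.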

[6] = test system: zebrafish Estrogen Receptor (ER2b), gene 317733; assay: ATG_zfER2b_XSP2: Attagene TRANS-FACTORIAL Multi-Species (XSP2) HepG2 Assay for zebrafish Estrogen Receptor (ER2b) (AID 2283823);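 note: fitted upward as reporter gain over DMSO so potency reflects activation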
Summary of the method: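 Read-out: fluorescent reporter mRNA, measured by RT-PCR then capillary electrophoresis after HpaI digestion. HepG2 cells carried transiently transfected multi-reporter TRANS constructs (NR-Gal4 chimeras); 24 h chemical exposure; activity scored upward versus DMSO control.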

[7] = test system: frog Estrogen Receptor (ER2), gene 100174814; assay: ATG_frER2_XSP2: Attagene TRANS-FACTORIAL Multi-Species (XSP2) HepG2 Assay for frog Estrogen Receptor (ER2) (AID 2283828)
Summary of the method: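 Multiplexed transactivation in HepG2: frog estrogen receptor fused to Gal4 drives a UAS reporter. Signal is reporter mRNA after 24 h treatment.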

[8] = target: Peroxisome proliferator-activated receptor gamma (Homo sapiens) (UniProt P37231); assay: ATG_hPPARg_XSP2: Attagene TRANS-FACTORIAL Multi-Species (XSP2) HepG2 Assay for human Peroxisome Proliferator-activated Receptor gamma (PPARg) (AID 2283829);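 note: actives raise reporter mRNA above DMSO so AC50 reflects PPARg activation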
Peroxisome proliferator-activated receptor gamma (Homo sapiens), sequence (P37231 whole entry, looked up, the tested form may be a part): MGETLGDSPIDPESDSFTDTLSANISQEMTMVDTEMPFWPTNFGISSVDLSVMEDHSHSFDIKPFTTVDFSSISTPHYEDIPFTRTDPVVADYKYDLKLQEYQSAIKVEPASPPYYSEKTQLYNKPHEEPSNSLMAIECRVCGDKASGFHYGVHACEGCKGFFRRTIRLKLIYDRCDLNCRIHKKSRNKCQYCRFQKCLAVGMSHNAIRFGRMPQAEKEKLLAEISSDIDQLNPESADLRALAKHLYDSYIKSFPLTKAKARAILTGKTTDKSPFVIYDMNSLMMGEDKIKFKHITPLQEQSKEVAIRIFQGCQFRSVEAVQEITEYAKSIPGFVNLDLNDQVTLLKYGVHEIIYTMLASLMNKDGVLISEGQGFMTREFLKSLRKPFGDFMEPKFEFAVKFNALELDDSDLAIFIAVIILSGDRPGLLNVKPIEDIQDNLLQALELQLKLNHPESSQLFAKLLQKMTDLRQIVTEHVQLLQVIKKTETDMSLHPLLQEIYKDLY
Summary of the method: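 HepG2 cells transiently transfected with multiplexed GAL4-UAS reporter units for chimeric NR-Gal4 receptors, dosed 24 h. Reporter mRNA quantified by RT-PCR, 6-FAM labeling, HpaI digestion and capillary electrophoresis; gain-of-signal fitted against DMSO baseline.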

[9] = target: mouse Peroxisome Proliferator-activated Receptor gamma (PPARg), Pparg (gene 19016) (UniProt P37238); assay: ATG_mPPARg_XSP2: Attagene TRANS-FACTORIAL Multi-Species (XSP2) HepG2 Assay for mouse Peroxisome Proliferator-activated Receptor gamma (PPARg) (AID 2283830);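 note: hits are gains in reporter mRNA above DMSO so AC50 marks activation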
mouse Peroxisome Proliferator-activated Receptor gamma (PPARg), Pparg (gene 19016), sequence (P37238 whole entry, looked up, the tested form may be a part): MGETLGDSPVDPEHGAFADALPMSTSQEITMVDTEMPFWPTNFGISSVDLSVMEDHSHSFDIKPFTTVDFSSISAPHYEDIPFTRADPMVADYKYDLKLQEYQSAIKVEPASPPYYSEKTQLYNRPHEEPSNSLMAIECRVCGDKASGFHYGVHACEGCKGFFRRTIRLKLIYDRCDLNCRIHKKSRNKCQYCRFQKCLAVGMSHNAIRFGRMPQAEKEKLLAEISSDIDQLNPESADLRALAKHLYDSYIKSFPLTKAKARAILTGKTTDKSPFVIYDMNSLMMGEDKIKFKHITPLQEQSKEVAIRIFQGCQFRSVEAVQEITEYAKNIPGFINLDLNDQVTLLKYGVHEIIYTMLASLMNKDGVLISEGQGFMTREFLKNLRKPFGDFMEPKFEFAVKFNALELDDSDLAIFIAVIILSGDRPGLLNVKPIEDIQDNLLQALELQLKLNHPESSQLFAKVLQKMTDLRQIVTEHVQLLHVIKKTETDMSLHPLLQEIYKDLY
Summary of the method: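 HepG2 cells transiently transfected with GAL4-UAS reporter units for chimeric NR-Gal4 proteins including mouse PPARg, exposed 24 h; medium contained 3 nM 6-alpha-fluorotestosterone and 1.5 nM norgestrel. Reporter mRNA quantified by RT-PCR, HpaI digestion and capillary electrophoresis, vs DMSO.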

[10] = test system: turtle Estrogen Receptor (ERa), gene 101933533; assay: ATG_trERa_XSP2: Attagene TRANS-FACTORIAL Multi-Species (XSP2) HepG2 Assay for turtle Estrogen Receptor (ERa) (AID 2283812);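 note: human HepG2 liver cells transiently expressing turtle ERa-Gal4 chimeric receptor; actives raise reporter signal above DMSO so AC50 reflects agonist activity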
Summary of the method: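 HepG2 cells transiently transfected with GAL4-UAS reporter units expressing turtle ERa-Gal4 chimera. Reporter mRNA measured after 24 h dosing by RT-PCR, fluorescent labelling and capillary electrophoresis; gain of signal fitted versus DMSO.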

[11] = target: chicken Estrogen Receptor (ERa), ESR1 (gene 396099) (UniProt P06212); assay: ATG_chERa_XSP2: Attagene TRANS-FACTORIAL Multi-Species (XSP2) HepG2 Assay for chicken Estrogen Receptor (ERa) (AID 2283817);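 note: actives raise reporter signal above DMSO so AC50 reflects ER activation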
chicken Estrogen Receptor (ERa), ESR1 (gene 396099), sequence (P06212 whole entry, looked up, the tested form may be a part): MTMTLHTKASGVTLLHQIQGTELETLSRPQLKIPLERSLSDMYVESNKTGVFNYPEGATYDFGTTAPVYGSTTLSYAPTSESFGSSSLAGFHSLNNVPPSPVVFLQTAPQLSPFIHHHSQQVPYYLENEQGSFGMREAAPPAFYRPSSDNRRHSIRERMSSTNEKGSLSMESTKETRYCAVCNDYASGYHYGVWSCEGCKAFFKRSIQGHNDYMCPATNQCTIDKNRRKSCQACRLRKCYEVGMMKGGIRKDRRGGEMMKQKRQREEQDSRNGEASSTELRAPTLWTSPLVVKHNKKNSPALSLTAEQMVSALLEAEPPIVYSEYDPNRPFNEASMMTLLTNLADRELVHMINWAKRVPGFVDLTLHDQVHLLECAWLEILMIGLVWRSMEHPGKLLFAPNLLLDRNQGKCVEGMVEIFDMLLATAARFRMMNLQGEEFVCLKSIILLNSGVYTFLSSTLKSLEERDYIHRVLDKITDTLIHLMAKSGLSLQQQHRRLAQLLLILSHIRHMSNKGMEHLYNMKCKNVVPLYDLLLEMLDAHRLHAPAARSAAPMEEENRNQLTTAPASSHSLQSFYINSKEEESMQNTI
Summary of the method: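 Transient MRTU transfection of HepG2 → 24 h chemical dosing → TriZol RNA, oligo(dT) RT → PCR, 6-FAM primer extension, HpaI digest → CE quantitation of chicken ERa-Gal4-driven reporter mRNA. Positive direction vs DMSO.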

[12] = test system: turtle Androgen Receptor (AR), gene 101947425; assay: ATG_trAR_XSP2: Attagene TRANS-FACTORIAL Multi-Species (XSP2) HepG2 Assay for turtle Androgen Receptor (AR) (AID 2283815);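 for AC50: potency for gain of reporter signal meaning activation above DMSO baseline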
Summary of the method: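 HepG2 cells transiently transfected with GAL4-UAS reporter units for chimeric NR-Gal4 receptors; 24 h dosing in presence of 3 nM 6-alpha-fluorotestosterone and 1.5 nM norgestrel. Reporter mRNA by RT-PCR and capillary electrophoresis, gain of signal versus DMSO.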

[13] = test system: chicken Androgen Receptor (AR), gene 422165; assay: ATG_chAR_XSP2: Attagene TRANS-FACTORIAL Multi-Species (XSP2) HepG2 Assay for chicken Androgen Receptor (AR) (AID 2283819);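 note: hits raise reporter mRNA above DMSO so potency is for activation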
Summary of the method: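 HepG2 cells transiently transfected with chicken AR–GAL4 chimeric reporter constructs, stimulated with 3 nM 6-alpha-fluorotestosterone plus 1.5 nM norgestrel, dosed 24 h. Reporter mRNA quantified by RT-PCR and capillary electrophoresis; gain of signal fitted versus DMSO.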

[14] = target: Estrogen receptor (Homo sapiens) (UniProt P03372); assay: ATG_hERa_XSP2: Attagene TRANS-FACTORIAL Multi-Species (XSP2) HepG2 Assay for human Estrogen Receptor (ERa) (AID 2283827)
Estrogen receptor (Homo sapiens), sequence (P03372 whole entry, looked up, the tested form may be a part): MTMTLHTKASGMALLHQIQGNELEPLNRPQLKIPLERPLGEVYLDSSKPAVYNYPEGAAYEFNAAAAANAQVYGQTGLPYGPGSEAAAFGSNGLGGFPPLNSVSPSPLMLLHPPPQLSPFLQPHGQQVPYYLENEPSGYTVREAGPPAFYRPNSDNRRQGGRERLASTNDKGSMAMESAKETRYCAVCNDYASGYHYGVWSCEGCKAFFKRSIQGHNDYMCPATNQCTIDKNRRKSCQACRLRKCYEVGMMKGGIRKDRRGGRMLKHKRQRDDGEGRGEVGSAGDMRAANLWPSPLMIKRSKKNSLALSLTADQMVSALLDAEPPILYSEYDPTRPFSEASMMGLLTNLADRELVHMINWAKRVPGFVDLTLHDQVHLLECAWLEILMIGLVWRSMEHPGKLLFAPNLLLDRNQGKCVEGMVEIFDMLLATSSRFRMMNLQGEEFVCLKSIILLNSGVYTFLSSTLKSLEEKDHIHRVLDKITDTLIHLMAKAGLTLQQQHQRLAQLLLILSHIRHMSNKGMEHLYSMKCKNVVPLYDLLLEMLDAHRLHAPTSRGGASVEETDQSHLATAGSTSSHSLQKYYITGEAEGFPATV
Summary of the method: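 HepG2 cells transiently transfected with multiplexed GAL4-UAS reporters driven by chimeric receptor-Gal4 proteins, dosed 24 h with 3 nM 6-alpha-fluorotestosterone and 1.5 nM norgestrel present. Reporter mRNA by RT-PCR and capillary electrophoresis; gain-of-signal fit versus DMSO.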

[15] = target: Estrogen receptor beta (Homo sapiens) (UniProt Q92731); assay: ATG_hERb_XSP2: Attagene TRANS-FACTORIAL Multi-Species (XSP2) HepG2 Assay for human Estrogen Receptor (ERb) (AID 2283813);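 note: actives raise reporter mRNA above DMSO so AC50 reflects agonist induction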
Estrogen receptor beta (Homo sapiens), sequence (Q92731 whole entry, looked up, the tested form may be a part): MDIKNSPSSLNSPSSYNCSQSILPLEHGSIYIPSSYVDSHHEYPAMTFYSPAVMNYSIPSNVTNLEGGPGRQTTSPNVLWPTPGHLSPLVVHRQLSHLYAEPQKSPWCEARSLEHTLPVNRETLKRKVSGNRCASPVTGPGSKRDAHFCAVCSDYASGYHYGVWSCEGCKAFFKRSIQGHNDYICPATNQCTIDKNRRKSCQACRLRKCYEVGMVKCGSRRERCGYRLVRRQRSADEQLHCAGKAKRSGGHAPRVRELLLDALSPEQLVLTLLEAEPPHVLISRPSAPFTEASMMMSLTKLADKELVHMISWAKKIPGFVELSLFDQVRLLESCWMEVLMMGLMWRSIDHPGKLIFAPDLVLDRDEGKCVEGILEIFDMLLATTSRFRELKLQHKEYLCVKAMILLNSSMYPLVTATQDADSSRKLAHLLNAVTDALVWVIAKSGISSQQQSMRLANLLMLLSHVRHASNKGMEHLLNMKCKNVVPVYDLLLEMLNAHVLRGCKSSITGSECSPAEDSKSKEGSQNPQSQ
Summary of the method: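 HepG2 cells transiently transfected with GAL4-UAS reporter units and chimeric human ERb-Gal4, 24 h exposure. Reporter mRNA quantified by RT-PCR with FAM labelling, HpaI digestion and capillary electrophoresis; gain of signal versus DMSO.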

[16] = test system: frog Androgen Receptor (AR), gene 399456; assay: ATG_frAR_XSP2: Attagene TRANS-FACTORIAL Multi-Species (XSP2) HepG2 Assay for frog Androgen Receptor (AR) (AID 2283824);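 note: actives raise reporter signal above DMSO so AC50 reflects agonist-like induction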
Summary of the method: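 HepG2 cells transiently transfected with GAL4-UAS reporter units and frog (Xenopus laevis) AR-Gal4 chimera; reporter mRNA measured 24 h after dosing by RT-PCR and capillary electrophoresis. Gain of signal fitted relative to DMSO baseline.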

[17] = test system: zebrafish Androgen Receptor (AR), gene 100005148; assay: ATG_zfAR_XSP2: Attagene TRANS-FACTORIAL Multi-Species (XSP2) HepG2 Assay for zebrafish Androgen Receptor (AR) (AID 2283825);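 note: hits raise reporter mRNA above DMSO so AC50 reflects agonist-type gain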
Summary of the method: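 Zebrafish AR–GAL4 chimera transiently expressed with GAL4-UAS reporter in HepG2 cells, co-stimulated with 3 nM 6-alpha-fluorotestosterone and 1.5 nM norgestrel; 24 h dosing, reporter mRNA read by RT-PCR/capillary electrophoresis versus DMSO.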

[18] = target: zebrafish Thyroid Hormone Receptor beta (TRb), thrb (gene 30607) (UniProt Q9PVE4); assay: ATG_zfTRb_XSP1: Attagene TRANS-FACTORIAL Multi-Species (XSP1) HepG2 Assay for zebrafish Thyroid Hormone Receptor beta (TRb) (AID 2283809)
zebrafish Thyroid Hormone Receptor beta (TRb), thrb (gene 30607), sequence (Q9PVE4 whole entry, looked up, the tested form may be a part): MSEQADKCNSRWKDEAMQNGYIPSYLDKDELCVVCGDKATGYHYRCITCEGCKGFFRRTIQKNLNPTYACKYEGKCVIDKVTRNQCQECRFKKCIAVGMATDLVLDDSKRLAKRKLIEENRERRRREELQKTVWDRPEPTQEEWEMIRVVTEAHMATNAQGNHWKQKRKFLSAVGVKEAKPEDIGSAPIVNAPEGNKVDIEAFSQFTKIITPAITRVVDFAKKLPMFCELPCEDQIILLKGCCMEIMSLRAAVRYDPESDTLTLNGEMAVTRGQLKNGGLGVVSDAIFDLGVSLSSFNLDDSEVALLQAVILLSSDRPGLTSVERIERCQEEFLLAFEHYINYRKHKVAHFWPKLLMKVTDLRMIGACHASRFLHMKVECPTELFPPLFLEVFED
Summary of the method: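 HepG2 cells transiently transfected with multiplexed GAL4-UAS reporter units expressing chimeric zebrafish TRb–Gal4. Dosed 24 h with 3 nM 6-alpha-fluorotestosterone present; reporter mRNA measured by RT-PCR, HpaI digestion and capillary electrophoresis; gain of signal versus DMSO.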

[19] = ATG_XTT_Cytotoxicity_XSP1: Cytotoxicity Assessment in the Attagene TRANS-FACTORIAL Multi-Species (XSP1) HepG2 Assay (AID 2283810)
Summary of the method: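 XTT viability readout taken at 24 hours post-dosing in HepG2 liver cells co-treated with 3 nM 6-alpha-fluorotestosterone. Signal loss relative to DMSO controls reflects cytotoxicity.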

[20] = ATG_M_19_XSP2: Attagene TRANS-FACTORIAL Multi-Species (XSP2) HepG2 Assay for M32 Transcription Factor (Internal Marker) (AID 2283822)
Summary of the method: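 Internal background marker in a multi-species nuclear receptor TRANS panel: transfected HepG2 cells exposed 24 h, with 3 nM 6-alpha-fluorotestosterone and 1.5 nM norgestrel present. Readout is RT-PCR of reporter transcripts resolved by capillary electrophoresis, gain-of-signal versus DMSO.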

Measured: AC50

CCCCCC(=O)O[C@]1(C(C)=O)CC[C@H]2[C@@H]3CCC4=CC(=O)CC[C@]4(C)[C@H]3CC[C@@]21C
inactive: [1] | [2] | [3] | [5] | [7]
active: [4] 172 µM | [6] 7.02 µM | [8] 2.88 µM and 2.34 µM | [9] 7.63 µM and 3.17 µM

O=c1cc(-c2ccc(O)cc2)oc2cc(O)cc(O)c12
inactive: [10] | [5]
active: [10] 1.51 µM | [3] 2.58 µM and 764 nM | [11] 1.67 µM and 768 nM | [4] 1.1 µM and 677 nM | [5] 767 nM | [6] 1.69 µM and 1.07 µM | [7] 3.85 µM and 215 nM | [8] 27.8 µM and 12.8 µM | [9] 27.5 µM and 16.2 µM

CC(C)(C)c1ccc(S)cc1
inactive: [1] | [10] | [2] | [12] | [3] | [11] | [13] | [5] | [14] | [8] | [9]
active: [4] 100 µM | [6] 179 µM | [8] 3.68 µM

CCCCCCCCOC(=O)c1ccc(O)cc1
active: [10] 17.1 µM and 1.5 µM | [2] 49.4 µM | [12] 33.4 µM | [11] 18 µM and 788 nM | [4] 11 µM and 3.51 µM | [13] 33.4 µM | [5] 20.9 µM and 2.94 µM | [6] 14.9 µM and 2.94 µM | [16] 33.4 µM | [14] 21.2 µM and 3.19 µM | [7] 9.18 µM and 803 nM
inactive: [1] | [15] | [12] | [3] | [13] | [17]

CC/C(=C(\c1ccccc1)c1ccc(OCCN(C)C)cc1)c1ccccc1
inactive: [18] | [1] | [4] | [5] | [20]
active: [19] 26.1 µM

C#C[C@]1(O)CC[C@H]2[C@@H]3CCc4cc(O)ccc4[C@H]3CC[C@@]21C
active: [10] 6.94e-05 µM | [3] 2.55 nM | [4] 4.88e-05 µM | [6] 0.000204 µM | [7] 1.35 nM
inactive: [18] | [19] | [1] | [8]
